Test [1] deals with Insulin receptor (Homo sapiens) (UniProt P06213). The note with it: at 10 µM.
Test [2] has the same target. The note with it: at 1 µM.
The target is the same in test [3]. As to conditions: at 10 µM. The source holds these as a separate data set.
For test [4], the target named is Interleukin-1 receptor-associated kinase 1 (Homo sapiens) (UniProt P51617). The note with it: at 1 µM.
The target is the same in test [5]. The note with it: at 10 µM.
In test [6] the target is T1, Interleukin-1 receptor-associated kinase 4 (Homo sapiens) (UniProt Q9NWZ3).
T1 sequence (whole entry): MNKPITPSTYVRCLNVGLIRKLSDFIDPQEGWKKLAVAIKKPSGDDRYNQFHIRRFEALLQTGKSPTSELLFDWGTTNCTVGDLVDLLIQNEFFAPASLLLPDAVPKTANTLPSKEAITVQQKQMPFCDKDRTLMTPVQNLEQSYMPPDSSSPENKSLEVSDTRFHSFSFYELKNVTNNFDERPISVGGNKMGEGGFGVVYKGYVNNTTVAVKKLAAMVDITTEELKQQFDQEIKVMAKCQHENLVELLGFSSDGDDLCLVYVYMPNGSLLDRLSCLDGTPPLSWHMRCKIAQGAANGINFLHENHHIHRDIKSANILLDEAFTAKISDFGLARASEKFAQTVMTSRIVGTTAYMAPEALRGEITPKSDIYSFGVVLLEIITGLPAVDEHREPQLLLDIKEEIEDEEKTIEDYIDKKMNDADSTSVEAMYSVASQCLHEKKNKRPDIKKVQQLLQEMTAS
The note with it: at 1 µM.

Test [7] addresses T1, Interleukin-1 receptor-associated kinase 4 (Homo sapiens). As to conditions: at 10 µM.
Test [8] deals with Insulin receptor-related protein (Homo sapiens) (UniProt P14616). The note with it: at 1 µM.
Test [9] has the same target. The note with it: at 10 µM.
In test [10] the target is T2, Tyrosine-protein kinase ITK/TSK (Homo sapiens) (UniProt Q08881).
T2 sequence (whole entry): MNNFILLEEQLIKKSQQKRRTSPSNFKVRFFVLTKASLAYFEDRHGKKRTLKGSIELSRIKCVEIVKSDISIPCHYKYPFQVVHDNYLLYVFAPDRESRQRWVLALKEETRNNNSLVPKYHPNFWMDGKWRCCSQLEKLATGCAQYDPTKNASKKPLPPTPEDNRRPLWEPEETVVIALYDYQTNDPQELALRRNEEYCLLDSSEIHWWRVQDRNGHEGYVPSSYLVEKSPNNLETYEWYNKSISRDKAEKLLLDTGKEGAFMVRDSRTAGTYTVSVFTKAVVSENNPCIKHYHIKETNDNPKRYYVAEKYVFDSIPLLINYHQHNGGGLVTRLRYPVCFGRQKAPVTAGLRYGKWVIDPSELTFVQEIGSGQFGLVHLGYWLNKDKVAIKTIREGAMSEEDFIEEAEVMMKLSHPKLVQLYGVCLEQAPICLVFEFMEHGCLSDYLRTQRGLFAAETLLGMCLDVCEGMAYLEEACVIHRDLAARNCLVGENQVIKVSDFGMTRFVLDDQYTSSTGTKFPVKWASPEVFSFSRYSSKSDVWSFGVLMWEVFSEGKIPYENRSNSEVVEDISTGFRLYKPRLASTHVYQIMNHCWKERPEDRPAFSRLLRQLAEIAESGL
As to conditions: at 1 µM.

For test [11], the target named is T2, Tyrosine-protein kinase ITK/TSK (Homo sapiens). The note with it: at 10 µM.
Test [12] concerns the target Tyrosine-protein kinase JAK2 (Homo sapiens) (UniProt O60674). The note with it: at 1 µM.
Test [13] shares this target. As to conditions: at 10 µM.
Test [14] has as its target T3, Tyrosine-protein kinase JAK3 (Homo sapiens) (UniProt P52333).
T3 sequence (whole entry): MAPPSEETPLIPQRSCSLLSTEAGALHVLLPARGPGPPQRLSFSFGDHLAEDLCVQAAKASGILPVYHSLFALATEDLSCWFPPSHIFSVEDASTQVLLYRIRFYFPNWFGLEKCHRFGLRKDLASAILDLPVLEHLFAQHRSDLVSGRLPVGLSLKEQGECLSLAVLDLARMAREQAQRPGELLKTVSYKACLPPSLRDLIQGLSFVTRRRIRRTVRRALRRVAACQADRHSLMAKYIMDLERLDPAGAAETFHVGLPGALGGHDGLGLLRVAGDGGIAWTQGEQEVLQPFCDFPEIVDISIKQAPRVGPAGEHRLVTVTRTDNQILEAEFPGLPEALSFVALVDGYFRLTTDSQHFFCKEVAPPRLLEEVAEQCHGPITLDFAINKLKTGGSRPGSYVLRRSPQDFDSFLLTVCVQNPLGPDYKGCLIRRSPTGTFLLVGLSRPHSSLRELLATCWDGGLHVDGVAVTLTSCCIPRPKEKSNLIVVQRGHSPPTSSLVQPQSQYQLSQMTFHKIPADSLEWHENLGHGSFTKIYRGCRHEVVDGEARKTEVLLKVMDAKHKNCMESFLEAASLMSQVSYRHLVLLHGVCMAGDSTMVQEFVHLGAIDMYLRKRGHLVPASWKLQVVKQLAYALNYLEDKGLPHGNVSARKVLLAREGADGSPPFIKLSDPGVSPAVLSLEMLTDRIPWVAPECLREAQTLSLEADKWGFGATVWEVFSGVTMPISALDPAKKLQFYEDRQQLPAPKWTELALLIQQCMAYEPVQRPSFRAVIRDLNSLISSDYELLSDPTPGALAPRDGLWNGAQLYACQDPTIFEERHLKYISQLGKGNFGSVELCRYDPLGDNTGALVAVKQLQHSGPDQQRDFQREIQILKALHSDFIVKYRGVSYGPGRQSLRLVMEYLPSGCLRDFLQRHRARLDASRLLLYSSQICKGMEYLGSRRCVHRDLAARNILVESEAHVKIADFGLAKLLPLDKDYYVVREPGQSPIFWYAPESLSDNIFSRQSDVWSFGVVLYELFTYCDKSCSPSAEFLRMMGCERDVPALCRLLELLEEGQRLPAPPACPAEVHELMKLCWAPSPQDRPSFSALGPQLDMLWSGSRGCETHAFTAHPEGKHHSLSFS
As to conditions: at 1 µM.

For test [15], the target named is T3, Tyrosine-protein kinase JAK3 (Homo sapiens). The note with it: at 10 µM.
Test [16] concerns the target Mitogen-activated protein kinase 8 (Homo sapiens) (UniProt P45983). As to conditions: at 1 µM.
The target is the same in test [17]. The note with it: at 10 µM.
Test [18] addresses Mitogen-activated protein kinase 9 (Homo sapiens) (UniProt P45984). The note with it: at 1 µM.
The target is the same in test [19]. As to conditions: at 10 µM.
Test [20] has as its target Mitogen-activated protein kinase 10 (Homo sapiens) (UniProt P53779). The note with it: at 1 µM.

Insulin receptor-related protein (Homo sapiens), sequence (P14616 27-742 limits assumed): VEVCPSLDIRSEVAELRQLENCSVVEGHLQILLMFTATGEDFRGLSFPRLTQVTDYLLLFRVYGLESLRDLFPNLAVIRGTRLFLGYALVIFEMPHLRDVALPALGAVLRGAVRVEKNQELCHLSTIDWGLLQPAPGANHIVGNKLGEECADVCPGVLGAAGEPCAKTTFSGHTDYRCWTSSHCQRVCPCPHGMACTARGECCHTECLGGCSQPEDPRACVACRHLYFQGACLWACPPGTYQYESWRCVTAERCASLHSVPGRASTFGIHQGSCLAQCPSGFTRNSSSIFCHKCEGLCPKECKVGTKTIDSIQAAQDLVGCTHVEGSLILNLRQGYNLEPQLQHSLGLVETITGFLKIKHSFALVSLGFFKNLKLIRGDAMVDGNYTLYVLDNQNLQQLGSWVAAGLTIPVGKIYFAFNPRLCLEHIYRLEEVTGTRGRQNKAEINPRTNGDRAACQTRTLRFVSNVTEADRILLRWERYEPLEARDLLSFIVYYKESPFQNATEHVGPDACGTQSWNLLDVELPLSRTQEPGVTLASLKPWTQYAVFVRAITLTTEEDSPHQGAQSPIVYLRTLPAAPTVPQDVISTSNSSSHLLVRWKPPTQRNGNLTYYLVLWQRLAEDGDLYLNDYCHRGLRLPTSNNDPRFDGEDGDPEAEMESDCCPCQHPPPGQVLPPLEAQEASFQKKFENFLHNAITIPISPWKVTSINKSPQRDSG
Insulin receptor-related protein (Homo sapiens), sequence (P14616 747-1297 limits assumed): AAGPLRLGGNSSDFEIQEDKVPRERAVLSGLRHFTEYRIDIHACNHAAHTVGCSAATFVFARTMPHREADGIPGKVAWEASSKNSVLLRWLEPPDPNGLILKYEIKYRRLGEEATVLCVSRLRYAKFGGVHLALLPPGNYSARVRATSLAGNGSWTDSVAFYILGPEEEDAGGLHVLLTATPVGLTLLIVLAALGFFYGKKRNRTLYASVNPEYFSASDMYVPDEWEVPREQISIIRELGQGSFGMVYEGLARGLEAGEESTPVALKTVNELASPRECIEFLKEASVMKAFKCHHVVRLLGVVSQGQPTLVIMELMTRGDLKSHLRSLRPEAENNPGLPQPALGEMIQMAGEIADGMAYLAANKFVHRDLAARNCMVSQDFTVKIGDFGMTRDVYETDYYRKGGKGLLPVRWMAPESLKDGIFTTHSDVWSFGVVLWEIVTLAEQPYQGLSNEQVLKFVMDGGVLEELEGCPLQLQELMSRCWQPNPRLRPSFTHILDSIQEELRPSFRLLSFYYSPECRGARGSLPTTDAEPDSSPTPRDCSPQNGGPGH
Mitogen-activated protein kinase 9 (Homo sapiens), sequence (P45984 whole entry, looked up): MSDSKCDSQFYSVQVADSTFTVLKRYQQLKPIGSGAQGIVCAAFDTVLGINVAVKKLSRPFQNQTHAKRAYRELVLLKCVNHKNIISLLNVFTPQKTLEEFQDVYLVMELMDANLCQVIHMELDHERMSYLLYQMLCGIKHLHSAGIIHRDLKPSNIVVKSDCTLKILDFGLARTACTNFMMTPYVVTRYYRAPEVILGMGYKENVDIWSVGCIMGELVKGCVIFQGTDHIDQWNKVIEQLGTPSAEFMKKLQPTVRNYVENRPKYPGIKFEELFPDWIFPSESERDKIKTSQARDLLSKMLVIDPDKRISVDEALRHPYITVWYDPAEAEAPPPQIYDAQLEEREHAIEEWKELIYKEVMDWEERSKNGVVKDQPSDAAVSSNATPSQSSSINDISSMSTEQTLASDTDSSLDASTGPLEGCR
Interleukin-1 receptor-associated kinase 1 (Homo sapiens), sequence (P51617 whole entry, looked up): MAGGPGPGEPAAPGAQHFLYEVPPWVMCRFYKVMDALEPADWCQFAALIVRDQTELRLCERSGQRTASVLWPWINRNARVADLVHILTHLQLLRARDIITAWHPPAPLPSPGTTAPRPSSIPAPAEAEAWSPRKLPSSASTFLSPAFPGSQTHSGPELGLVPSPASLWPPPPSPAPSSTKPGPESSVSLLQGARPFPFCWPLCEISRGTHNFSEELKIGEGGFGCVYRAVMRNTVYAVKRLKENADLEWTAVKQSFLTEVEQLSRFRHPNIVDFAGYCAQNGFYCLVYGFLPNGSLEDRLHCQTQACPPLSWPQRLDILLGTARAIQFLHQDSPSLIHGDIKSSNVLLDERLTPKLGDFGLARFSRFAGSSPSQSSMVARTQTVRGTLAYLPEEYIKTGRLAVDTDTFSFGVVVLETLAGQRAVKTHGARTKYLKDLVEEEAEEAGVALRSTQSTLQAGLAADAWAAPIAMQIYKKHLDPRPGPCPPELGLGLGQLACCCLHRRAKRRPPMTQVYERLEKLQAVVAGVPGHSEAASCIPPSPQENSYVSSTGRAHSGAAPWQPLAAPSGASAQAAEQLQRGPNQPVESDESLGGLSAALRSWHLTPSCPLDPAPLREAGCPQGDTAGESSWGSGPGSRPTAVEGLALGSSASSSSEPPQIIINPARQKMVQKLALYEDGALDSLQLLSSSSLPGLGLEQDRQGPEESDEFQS
Mitogen-activated protein kinase 8 (Homo sapiens), sequence (P45983 whole entry): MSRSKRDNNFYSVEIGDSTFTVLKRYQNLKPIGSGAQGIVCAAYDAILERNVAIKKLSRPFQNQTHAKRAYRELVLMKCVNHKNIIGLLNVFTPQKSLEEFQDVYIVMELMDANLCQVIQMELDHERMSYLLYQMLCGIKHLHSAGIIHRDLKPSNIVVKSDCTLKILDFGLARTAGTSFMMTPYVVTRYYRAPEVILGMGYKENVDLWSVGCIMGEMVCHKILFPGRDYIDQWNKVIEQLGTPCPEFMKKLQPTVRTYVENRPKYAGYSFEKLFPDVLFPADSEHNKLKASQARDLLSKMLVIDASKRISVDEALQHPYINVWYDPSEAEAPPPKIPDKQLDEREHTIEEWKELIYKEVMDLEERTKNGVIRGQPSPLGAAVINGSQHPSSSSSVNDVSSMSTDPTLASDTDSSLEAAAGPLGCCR
Tyrosine-protein kinase JAK2 (Homo sapiens), sequence (O60674 whole entry): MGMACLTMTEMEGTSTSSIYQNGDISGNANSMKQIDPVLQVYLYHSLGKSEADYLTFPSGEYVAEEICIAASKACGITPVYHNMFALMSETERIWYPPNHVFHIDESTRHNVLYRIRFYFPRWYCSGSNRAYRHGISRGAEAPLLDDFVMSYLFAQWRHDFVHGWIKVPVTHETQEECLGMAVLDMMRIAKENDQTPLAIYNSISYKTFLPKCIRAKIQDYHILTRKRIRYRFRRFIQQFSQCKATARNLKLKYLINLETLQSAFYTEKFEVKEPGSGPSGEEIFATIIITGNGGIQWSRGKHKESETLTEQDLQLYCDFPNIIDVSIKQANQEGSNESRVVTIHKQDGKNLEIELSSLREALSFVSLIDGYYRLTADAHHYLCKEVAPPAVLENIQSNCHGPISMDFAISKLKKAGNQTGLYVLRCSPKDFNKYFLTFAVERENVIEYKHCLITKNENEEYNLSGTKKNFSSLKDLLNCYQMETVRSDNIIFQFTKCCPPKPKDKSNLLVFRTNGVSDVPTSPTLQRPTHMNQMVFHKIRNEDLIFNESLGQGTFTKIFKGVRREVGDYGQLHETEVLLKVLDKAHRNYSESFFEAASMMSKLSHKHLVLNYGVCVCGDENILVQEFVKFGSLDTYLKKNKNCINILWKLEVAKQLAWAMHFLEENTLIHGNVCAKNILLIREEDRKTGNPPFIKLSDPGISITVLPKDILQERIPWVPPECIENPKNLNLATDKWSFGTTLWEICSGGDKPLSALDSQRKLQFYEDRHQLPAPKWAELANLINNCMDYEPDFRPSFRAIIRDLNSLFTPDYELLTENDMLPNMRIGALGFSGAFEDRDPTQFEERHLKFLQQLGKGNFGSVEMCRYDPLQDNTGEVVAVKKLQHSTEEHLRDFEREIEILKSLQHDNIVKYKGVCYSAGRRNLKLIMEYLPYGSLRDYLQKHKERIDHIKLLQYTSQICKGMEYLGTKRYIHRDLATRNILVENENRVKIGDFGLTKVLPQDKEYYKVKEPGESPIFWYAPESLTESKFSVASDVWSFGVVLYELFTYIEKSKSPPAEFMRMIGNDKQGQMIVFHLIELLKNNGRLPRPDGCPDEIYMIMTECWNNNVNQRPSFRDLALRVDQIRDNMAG
Mitogen-activated protein kinase 10 (Homo sapiens), sequence (P53779 whole entry): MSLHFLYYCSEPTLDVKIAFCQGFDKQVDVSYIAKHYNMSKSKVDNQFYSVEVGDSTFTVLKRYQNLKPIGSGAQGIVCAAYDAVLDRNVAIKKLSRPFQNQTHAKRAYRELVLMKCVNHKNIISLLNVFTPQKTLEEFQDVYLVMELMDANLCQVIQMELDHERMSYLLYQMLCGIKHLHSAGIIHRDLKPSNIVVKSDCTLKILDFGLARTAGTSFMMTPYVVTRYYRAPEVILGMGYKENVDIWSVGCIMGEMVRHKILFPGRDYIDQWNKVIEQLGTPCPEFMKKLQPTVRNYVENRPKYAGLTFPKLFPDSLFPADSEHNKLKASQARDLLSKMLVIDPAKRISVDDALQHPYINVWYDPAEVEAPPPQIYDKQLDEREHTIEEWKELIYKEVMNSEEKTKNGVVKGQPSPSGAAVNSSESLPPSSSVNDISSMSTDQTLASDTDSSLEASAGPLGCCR

Regarding `Cc1ccc(S(=O)(=O)/C=C/C#N)cc1`, the residual activity in test [1] was 91%; in test [2] it was 99%; in test [3], 95%; in test [4], 102%; in [5], 109%; in test [6], 97%. For the same molecule, the residual activity in test [7] is 92%; in [8] it was 119%; in test [9] it was 106%; in test [10], 103%; in test [11] it was 102%; in [12], 99%. Besides, the residual activity in test [13] is 103%; in test [14], 109%; in test [15] it was 105%; in [16] it was 115%; in test [17], 96%; in test [18] it was 107%. For the same molecule, the residual activity in test [19] is 112%; in [20] it was 74%.
As for `CO[C@@H]1[C@H](N(C)C(=O)c2ccccc2)C[C@H]2O[C@]1(C)n1c3ccccc3c3c4c(c5c6ccccc6n2c5c31)C(=O)NC4`, the residual activity in [2] came out at 80%; in test [3], 72%; in test [4], 85%; in test [5], 74%; in test [6], 53%; in test [7], 47%. The residual activity amounted to 98% in test [8]; 57% in [9]; 56% in test [10]; 31% in test [11]; 7% in test [12]; 2% in [13]. Further, the residual activity in test [14] stood at 1%; in test [15], 1%; in test [16], 92%; in test [17] it was 67%; in [18], 99%; in [19], 91%. Besides, the residual activity in test [20] stood at 50%.
As to `Cc1cccc(-c2[nH]c(C(C)(C)C)nc2-c2ccc3c(c2)OCO3)n1`, the residual activity in [1] came to 89%; in test [4], 87%; in test [5], 75%; in test [8], 104%; in test [9] it was 88%; in test [10] it was 96%. Moreover, the residual activity in test [11] was 103%; in test [17], 97%; in test [19], 94%; in [20], 90%.
Turning to `c1ccc2c(-c3ccncc3)c[nH]c2c1`, the residual activity was determined as 70% in test [1]; 97% in test [2]; 87% in test [3]; 76% in [4]; 57% in test [5]; 94% in test [6]. The residual activity in test [7] was found to be 99%; in test [9], 83%; in test [10], 101%; in [11], 95%; in test [12], 97%; in test [13] it was 101%. Also, the residual activity amounted to 103% in test [14]; 97% in test [16]; 78% in [17]; 107% in test [18]; 93% in test [19].
As to `CC(=O)c1ccc(N2CCOCC2)cc1O`, the residual activity in [1] was 81%; in [2], 104%; in [3], 97%; in [4], 105%; in [5], 95%; in test [6] it was 95%. The residual activity came to 98% in test [7]; 97% in [10]; 97% in test [11]; 102% in test [12]; 96% in test [13]; 102% in test [14]. Moreover, the residual activity in test [15] is 105%; in test [16], 104%; in [17], 80%; in test [18] it was 101%; in test [19] it was 103%; in test [20], 88%.
With `CC(=O)O/N=C1\C(=C2\C(=O)Nc3cc(Br)ccc32)Nc2ccccc21`, the residual activity in test [1] was determined as 91%; in test [2] it was 102%; in test [3], 81%; in test [4] it was 95%; in test [5], 96%; in [6], 86%. Further, the residual activity worked out at 48% in test [7]; 109% in test [8]; 92% in test [9]; 82% in test [10]; 39% in [11]; 103% in test [12]. For the same molecule, the residual activity in [13] came to 71%; in test [14], 75%; in test [15], 26%; in [16] it was 98%; in test [17], 94%; in test [18], 91%. Besides, the values for the residual activity in [19] and in [20] were 94% and 77%, respectively.
Consider `O=c1cc(-c2cccc3c2Sc2ccccc2S3)oc(N2CCOCC2)c1`, for which the residual activity in test [1] was 136%; in [2], 98%; in test [3], 99%; in test [4], 102%; in test [6], 100%; in [7], 98%. In addition, the residual activity was 119% in test [8]; 96% in test [9]; 105% in test [10]; 99% in [11]; 98% in test [12]; 111% in [13]. Moreover, the residual activity came out at 114% in test [14]; 113% in test [15]; 108% in test [16]; 97% in [17]; 103% in [18]; 100% in [19]. The residual activity in test [20] turned out to be 91%.
As to `c1ccc(-c2n[nH]cc2-c2ccnc3ccccc23)nc1`, the residual activity in test [1] stood at 84%; in [2], 99%; in test [3], 105%; in [4] it was 91%; in [5], 73%; in [6], 87%. Besides, the residual activity in test [7] worked out at 101%; in test [8], 132%; in test [9] it was 79%; in test [10], 97%; in test [11] it was 104%; in test [12] it was 94%. Besides, the residual activity in [13] was 109%; in test [18], 109%; in test [19] it was 99%; in test [20], 79%.
